Inconclusive results are not listed. Activity calls are given as the source filed them. Calls come from the whole dose curve; as a rule, active = well fitted curve in the direction sought with a large enough effect; inconclusive = small, poorly fitted or top-dose-only effect, or another doubt; inactive = no such curve, though single readings can be large; an effect the other way counts as inactive or inconclusive.
Legend:
[1] = test system: Zika virus NS2B-NS3 protease (linked construct); assay: Primary screen NINDS Rhodamine qHTS for Zika virus inhibitors (AID 1347160); note: potency is the fitted concentration of half-maximal effect; nearly all actives have a fitted effect of over 55% in size
Summary of the method: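 Percent inhibition, normalized to uninhibited and enzyme-free controls, is fitted to a 4-parameter Hill equation. Fluorescence change comes from a 15-min cleavage of 1.5 microM bis-peptide Rhodamine110 substrate by 25 nM linked NS2B-NS3 at room temperature.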

[2] = HPAF-II Cancer Cell Toxicity qHTS against the NCATS CANVASS Library (AID 1347346); note: potency is the fitted concentration of half-maximal effect; nearly all actives have a fitted effect of over 55% in size
Summary of the method: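 HPAF-II cells were seeded at 1000 cells/well, allowed to settle for 4 h at 37 degrees C, then exposed to compounds in an 11-point series for 72 h. Viability was read by CellTiter-Glo luminescence.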

[3] = OV-SAHO Cancer Cell Toxicity qHTS against the NCATS CANVASS Library (AID 1347348); note: potency is the fitted concentration of half-maximal effect; nearly all actives have a fitted effect of over 55% in size
Summary of the method: (§1)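 ATP content after 72 h treatment, detected by CellTiter-Glo luminescence (15min room-temperature development), reflects cell viability. Wells contained 1000 cells and received compounds at 11 concentrations.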

[4] = Panc-1005 Cancer Cell Toxicity qHTS against the NCATS CANVASS Library (AID 1347349); note: potency is the fitted concentration of half-maximal effect; nearly all actives have a fitted effect of over 60% in size
Summary of the method: as §1

[5] = U-118MG Cancer Cell Toxicity qHTS against the NCATS CANVASS Library (AID 1347351); note: potency is the fitted concentration of half-maximal effect
Summary of the method: as §1

[6] = A2780 Cisplatin Sensitive Ovarian Cancer Cell Toxicity qHTS against the NCATS CANVASS Library (AID 1347353); note: potency is the fitted concentration of half-maximal effect; nearly all actives have a fitted effect of over 60% in size
Summary of the method: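 A2780 cisplatin-sensitive cells (750 per well) were seeded, left 4 h at 37 °C, then pin-dosed in an 11-point series. After 72 h at 37 °C/5% CO2, viability was measured as ATPLite luminescence.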

[7] = UWB1.289-WTBRCA1 Cancer Cell Toxicity qHTS against the NCATS CANVASS Library (AID 1347354); note: potency is the fitted concentration of half-maximal effect
Summary of the method: (§2)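 Cells were seeded at 1000 per well and allowed to settle 4 hours at 37 degrees C before pin transfer of compounds as an 11-point series. Viability was read by CellTiter-Glo luminescence after 72 hours' exposure.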

[8] = HEK-293 Cancer Cell Toxicity qHTS against the NCATS CANVASS Library (AID 1347355); note: potency is the fitted concentration of half-maximal effect; nearly all actives have a fitted effect of over 65% in size
Summary of the method: as §2

[9] = HPAF-II 24hr Apoptosis Induction qHTS against the NCATS CANVASS Library (AID 1347356)
Summary of the method: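 HPAF-II cells (500/well) in DMEM + 10% FBS were treated with an 11-point compound series for 24 hours at 37 degrees C. Caspase-3/7 activity was then read by Caspase-Glo DEVD luminescence after 15 min.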

[10] = HEK293 18hr Apoptosis Induction qHTS against the NCATS CANVASS Library (AID 1347357)
Summary of the method: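 HEK293 cells (500/well, DMEM + 10% FBS) treated with an 11-point series for 18 h at 37 degrees C. Caspase-3/7 activity read by Caspase-Glo luminescence after 15 min at room temperature.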

[11] = HEK293 24hr Apoptosis Induction qHTS against the NCATS CANVASS Library (AID 1347359)
Summary of the method: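 Caspase-3/7 activation measured as luminescence from the DEVD-based Caspase-Glo reagent, 15 min at room temperature, following 24-hour compound treatment of HEK293 cells.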

[12] = HPAF-II 18hr Apoptosis Induction qHTS against the NCATS CANVASS Library (AID 1347360)
Summary of the method: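 HPAF-II cells at 500/well were exposed for 18 h at 37 C to an 11-point compound series. Caspase-3/7 activity was read by Caspase-Glo luminescence after 15 min at RT.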

[13] = HEK293 12hr Apoptosis Induction qHTS against the NCATS CANVASS Library (AID 1347361)
Summary of the method: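 HEK293 cells (500/well) were exposed to an 11-point qHTS concentration series for 12 hours at 37 degrees C. Caspase-3/7 activity was then read by DEVD-substrate luciferase luminescence after 15 min at room temperature.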

[14] = target: Luciferin 4-monooxygenase (Photinus pyralis) (UniProt P08659); assay: Firefly luciferase counterscreen qHTS: Assay Interference Panel against the NCATS CANVASS Library (AID 1347363); note: series mostly up to about 57 µM
Summary of the method: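 Luminescence inhibition readout: compounds (11-point qHTS) sat 15 min at room temperature with substrate mix (0.013 mM luciferin and ATP), then firefly luciferase was added and signal read 5 min later.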

[15] = KB-8-5-11 Cancer Cell Toxicity qHTS against the NCATS CANVASS Library (AID 1347364); note: potency is the fitted concentration of half-maximal effect; nearly all actives have a fitted effect of over 75% in size
Summary of the method: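 KB-8-5-11 cells (500/well) in DMEM + 10% FBS were exposed to compounds in an 11-point qHTS series for 72 hr at 37C, 5% CO2. Viability was read by CellTiter-Glo luminescence.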

[16] = KB-3-1 Cancer Cell Toxicity qHTS against the NCATS CANVASS Library (AID 1347366); note: potency is the fitted concentration of half-maximal effect; nearly all actives have a fitted effect of over 75% in size
Summary of the method: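 KB-3-1 cells (500/well) in DMEM with 10% FBS were exposed to compounds for 72 h at 37C. Viability was read by CellTiter-Glo luminescence.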

[17] = qHTS for ATAD5 Agonist screened against the NCATS CANVASS Library (AID 1347367);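 note: luciferase reporter driven by ATAD5 which rises upon DNA damage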
Summary of the method: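 Luciferase reporter under ATAD5 control, stably integrated in HEK293T cells (2000/well). Compounds (11 points) incubated 16 h at 37C; viability read first by CellTiter-Fluor, then luminescence reporting ATAD5 activation. MMS positive control.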

[18] = G06 Cancer Cell Toxicity qHTS against the NCATS CANVASS Library (AID 1347368); note: potency is the fitted concentration of half-maximal effect; nearly all actives have a fitted effect of over 60% in size
Summary of the method: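 G06 dog glioma cells seeded at 500 cells/well were exposed to compounds (11-point qHTS series) for 72 hr at 37C, 5% CO2; viability read as ATP content by CellTiterGlo luminescence.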

[19] = J3T Cancer Cell Toxicity qHTS against the NCATS CANVASS Library (AID 1347371); note: potency is the fitted concentration of half-maximal effect
Summary of the method: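 J3T dog glioma cells (500 cells/well) were exposed to compounds in an 11-point series for 72 hr at 37C, 5% CO2. Cytotoxicity was read as ATP content by CellTiterGlo luminescence.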

[20] = target: Nuclear receptor subfamily 1 group I member 3 (Homo sapiens) (UniProt Q14994); assay: qHTS for Constitutive Androstane Receptor (CAR) Antagonist screened against the NCATS CANVASS Library (AID 1347372); note: potency is the fitted concentration of half-maximal effect
Summary of the method: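 HepG2-CYP2B6-hCAR double-stable cells plated, 4hr attach; cpd pin-transferred; CITCO 50 nM final; 24hr 37C/5% CO2; CellTiter-Fluor 1hr (fluorescence), then ONE-Glo luminescence.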

[21] = target: Nuclear receptor subfamily 1 group I member 3 (Homo sapiens) (UniProt Q14994); assay: qHTS for Constitutive Androstane Receptor (CAR) Agonist screened against the NCATS CANVASS Library (AID 1347373);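 note: every well also contained 1.5 µM PK11195 alongside the test compound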
Summary of the method: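 HepG2 cells stably expressing hCAR and a CYP2B6-2.2kb luciferase reporter were treated for 24hr at 37C with compounds (11-point qHTS) in the presence of 1.5uM PK11195. Reporter activation was read by ONE-Glo luminescence.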

[22] = qHTS for Hypoxia signaling pathway (HIF-1) antagonists against the NCATS CANVASS Library (AID 1347374); note: potency is the fitted concentration of half-maximal effect; nearly all actives have a fitted effect of over 60% in size
Summary of the method: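 HRE-bla ME-180 cells (2,000/well, 0.5% dialyzed FBS) were pre-incubated 5 h, then given an 11-point compound series plus CoCl2 (60 uM solution as added) for 17 h at 37C. CCF4 β-lactamase read (ex 405, em 460/530 nm) after 2 h at RT.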

[23] = 10-beta competent E. coli microbial cell viability qHTS against the NCATS CANVASS Library (AID 1347376); note: series mostly up to about 46 µM
Summary of the method: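 10-beta competent E. coli (0.9 OD culture diluted to 0.2 OD) exposed to compounds in an 11-point qHTS series, incubated overnight at 37C, 5% CO2. Viability read as ATP by BacTiter-Glo luminescence after 20 min at room temperature.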

[24] = qHTS for Inflammasome Signaling Inhibitors: IL-1-beta AlphaLISA screen against the NCATS CANVASS Library (AID 1347379);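 note: human THP-1 cells primed with LPS then triggered with ATP; secreted IL-1B measured as AlphaLISA emission at 615 nm; potency is the fitted concentration of half-maximal effect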
Summary of the method: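 Human THP-1 cells were pretreated 1 hr at 37 °C with compounds (up to 57.5 uM final), then stimulated with LPS (250 ng/mL final) and ATP (1.25 mM final). Secreted IL-1B was read by AlphaLISA after 16 hr.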

[25] = Inflammasome Signaling qHTS Counterscreen: IL-1-beta AlphaLISA counterscreen against the NCATS CANVASS Library (AID 1347381);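 note: cell-free check with purified IL-1β in medium and no THP-1 cells; series mostly up to about 57 µM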
Summary of the method: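 To flag interference with the AlphaLISA read-out, a known amount of purified IL-1-beta (4 pg) replaced cell supernatant. Detection used anti-IL-1-beta acceptor beads, biotinylated antibody and streptavidin donor beads at room temperature.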

[26] = Secretion counterscreen for inhibitors of the SERCaMP assay screened against the NCATS CANVASS Library (AID 1347390);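 note: light from luciferase secreted into medium read as a measure of general secretion; potency is the fitted concentration of half-maximal effect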
Summary of the method: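 SH-SY5Y cells with constitutively secreted GLuc reporter, 1000 cells/well, treated 20 h at 37C with compounds at 0.001 - 77 uM final; secreted luciferase read as luminescence after coelenterazine; Brefeldin A as positive control.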

[27] = qHTS for activators of dead-cell proteases activity screened against the NCATS CANVASS Library (AID 1347392);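 note: luminescence from protease leaking out of membrane-damaged cells cleaving impermeant substrate; rising signal means more cytotoxicity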
Summary of the method: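 Compounds are pin-transferred onto attached HepG2 cells, giving 11 final concentrations. After 5 h at 37C, AAF-aminoluciferin reagent is added and luminescence is recorded at room temperature.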

[28] = qHTS for inhibitors of ER calcium dysfunction: SERCaMP assay screened against the NCATS CANVASS Library (AID 1347393);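 note: series mostly up to about 77 µM; lower secreted reporter signal means inhibitor of ER calcium depletion; nearly all actives have a fitted effect of over 40% in size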
Summary of the method: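 Thapsigargin-induced ER calcium depletion drives GLuc-SERCaMP secretion from SH-SY5Y cells; compounds given 16 h beforehand were scored by lowered coelenterazine luminescence after 4 h challenge.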

[29] = Vero-766 cells viability qHTS against the NCATS CANVASS Library: Counterscreen for Zika virus inhibition assay (AID 1347394)
Summary of the method: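 Vero 766 cells (1000/well), without Zika virus, were exposed to compounds for 72 h at 37C. Viability was measured by CellTiter Glo luminescence. Media-only wells served as 100% inhibition.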

[30] = Redox Reaction Profiling qHTS: Assay Interference Panel against the NCATS CANVASS Library (AID 1347401)
Summary of the method: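 Cell-free redox surrogate: 5 uM resazurin + 200 uM DTT, 50 mM HEPES pH 7.3/50 mM NaCl; cpds pinned, 11-pt qHTS; Ex525/Em598 read t0 and t=15 min, dark.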

Measured: Potency

Nuclear receptor subfamily 1 group I member 3 (Homo sapiens), sequence (Q14994 whole entry, looked up): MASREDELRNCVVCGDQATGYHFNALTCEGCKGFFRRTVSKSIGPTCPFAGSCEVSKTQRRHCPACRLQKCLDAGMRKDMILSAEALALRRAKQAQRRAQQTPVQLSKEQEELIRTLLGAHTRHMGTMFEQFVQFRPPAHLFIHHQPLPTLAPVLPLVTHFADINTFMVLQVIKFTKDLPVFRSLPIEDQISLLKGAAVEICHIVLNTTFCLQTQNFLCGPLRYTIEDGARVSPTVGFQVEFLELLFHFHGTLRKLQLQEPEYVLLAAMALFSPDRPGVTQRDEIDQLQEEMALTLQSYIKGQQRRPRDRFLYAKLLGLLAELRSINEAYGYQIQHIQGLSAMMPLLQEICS
Luciferin 4-monooxygenase (Photinus pyralis), sequence (P08659 whole entry, looked up): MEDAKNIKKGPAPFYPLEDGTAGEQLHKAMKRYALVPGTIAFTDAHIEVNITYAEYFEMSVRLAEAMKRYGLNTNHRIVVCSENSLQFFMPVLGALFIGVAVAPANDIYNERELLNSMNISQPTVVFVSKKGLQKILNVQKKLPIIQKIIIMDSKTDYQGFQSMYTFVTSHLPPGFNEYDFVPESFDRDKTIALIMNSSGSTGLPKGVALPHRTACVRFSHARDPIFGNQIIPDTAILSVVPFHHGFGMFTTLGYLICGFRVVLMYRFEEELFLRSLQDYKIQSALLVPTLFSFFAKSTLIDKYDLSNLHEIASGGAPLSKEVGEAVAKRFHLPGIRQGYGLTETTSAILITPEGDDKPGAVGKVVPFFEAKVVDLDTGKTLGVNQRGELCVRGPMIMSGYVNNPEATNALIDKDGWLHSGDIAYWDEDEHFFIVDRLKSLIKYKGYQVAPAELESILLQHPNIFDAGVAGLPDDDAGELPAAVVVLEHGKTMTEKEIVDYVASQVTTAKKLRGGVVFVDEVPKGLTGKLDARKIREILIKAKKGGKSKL

O=C(c1ccccc1O)c1[nH]c(Cl)c(Cl)c1-n1c(C(=O)c2ccccc2O)cc(Cl)c1Cl
inactive: [9] | [10] | [11] | [12] | [13] | [14] | [17] | [21] | [23] | [25] | [27] | [28] | [30]
active: [1] 2.47 µM | [2] 1.33 µM | [3] 2.11 µM | [4] 2.11 µM | [5] 6.68 µM | [6] 3.72 µM | [7] 13.3 µM | [8] 4.18 µM | [15] 2.64 µM | [16] 2.35 µM | [18] 5.9 µM | [19] 2.96 µM | [20] 3.71 µM | [22] 1.18 µM | [24] 15.3 µM | [26] 19.3 µM | [29] 1.32 µM

Source: PubChem BioAssay (NCATS)
